Assay outcomes as filed in PubChem.
MCL1 BIM primary: inhibitors of human MCL1 binding to BIM-BH3 peptide; Q07820; GST-MCL1 / FITC-Bim-BH3 fluorescence polarization; inhibition, % at 10.9 µM; 320,000 tested, 0.68% active; AID 2057;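 active = inhibition above the mean inhibition of all tested compounds plus 3 SD, set per campaign, cut at about 40% in these data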;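 note: 0% = DMSO wells and 100% = unlabeled Bim-BH3 peptide control; higher means more loss of mP so more displacement of Bim peptide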
Target sequence (Q07820 whole entry, looked up): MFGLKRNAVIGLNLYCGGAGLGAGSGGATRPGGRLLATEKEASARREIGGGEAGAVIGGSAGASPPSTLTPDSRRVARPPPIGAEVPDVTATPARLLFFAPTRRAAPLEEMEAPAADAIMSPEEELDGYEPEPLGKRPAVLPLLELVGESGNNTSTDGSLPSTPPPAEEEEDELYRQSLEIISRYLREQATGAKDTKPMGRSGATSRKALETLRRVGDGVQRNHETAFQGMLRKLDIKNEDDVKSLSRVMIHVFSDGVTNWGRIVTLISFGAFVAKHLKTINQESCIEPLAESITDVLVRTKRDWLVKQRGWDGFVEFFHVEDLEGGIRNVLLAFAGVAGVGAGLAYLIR
Mcl1-Bid inh: disrupts binding of human Mcl-1 to Bid peptide; Q07820; TR-FRET Mcl-1/Bid-Dy647 peptide binding, 1536-well; inhibition, % at 21.7 µM; 220,000 tested, 0.97% active; AID 1021;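 active = compounds that cut the binding signal by more than half at the single screening dose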;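 note: His-tagged Mcl-1 with europium anti-His antibody binding Bid BH3 peptide; 0% = Mcl-1 plus peptide wells and 100% = peptide-only wells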
BCLXL inh: inhibitors of human Bcl-xL; Q07817; GST-Bcl-xL / FITC-Bim BH3 peptide fluorescence polarization; inhibition, % at 10.9 µM; 320,000 tested, 0.7% active; AID 2129;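 active = inhibition above the mean of all tested compounds plus 3 SD, cutoff set per campaign, cut at about 30% in these data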;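 note: 0% = DMSO wells and 100% = unlabeled Bim-BH3 peptide competitor; inhibitors lower millipolarization by displacing the labeled peptide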
Target sequence (Q07817 whole entry, looked up): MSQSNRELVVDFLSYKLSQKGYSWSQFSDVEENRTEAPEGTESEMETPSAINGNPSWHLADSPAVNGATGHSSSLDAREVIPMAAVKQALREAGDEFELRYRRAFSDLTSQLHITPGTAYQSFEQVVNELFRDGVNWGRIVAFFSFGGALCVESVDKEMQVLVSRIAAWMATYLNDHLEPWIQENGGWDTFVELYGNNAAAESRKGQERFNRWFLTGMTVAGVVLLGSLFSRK
Mcl1 Noxa PPI: Mcl-1/Noxa interaction inhibition | TR-FRET Mcl-1/Noxa peptide binding, 2 h | inhibition, % at 21.7 µM | 220,000 tested, 1.5% active | AID 1022;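 active = compounds that cut the protein-peptide binding signal by more than 50% relative to plate controls in a single-dose test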;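 note: His-tagged Mcl-1 with rhodamine Noxa BH3 peptide and terbium anti-His antibody; 0% = Mcl-1 plus Noxa peptide wells and 100% = peptide-only wells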
GLD-1 TGE inh: GLD-1-TGE RNA interaction inhibition (C. elegans); 320,000 tested, 0.44% active; purified GLD-1 + fluorescein TGE RNA, fluorescence polarization; Q17339; inhibition, % at 5.96 µM;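 active = percent inhibition above a per-plate cutoff, the plate mean of test compounds plus 3 SD, cut at about 30% in these data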;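 note: 0% = DMSO wells with GLD-1 and probe and 100% = wells lacking GLD-1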
Bim-Mcl-1: human Bim-Mcl-1 interaction inhibition; Q07820; Bead-based flow cytometry, Bim peptide-Mcl-1 binding; inhibition, % at 10 µM; 190,000 tested, 0.1% active; AID 1009; in the data active = inhibition above about 40%;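 note: 0% = no compound tracer wells and 100% = peptide blocker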
BCLXL inh confirm: Bcl-xL (human) inhibition, MCL1 counter-screen confirmation; inhibition, % at 10.9 µM; 1,700 tested, 54% active; GST-Bcl-xL / FITC-Bim BH3 peptide FP binding; shares compounds with MCL1 BIM primary;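 active = inhibition above a cutoff equal to the mean inhibition of all tested compounds plus 3 SD, cut at about 30% in these data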;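 note: 0% = DMSO wells and 100% = unlabeled Bim BH3 control peptide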
MCL1 BIM confirm: confirmation of human MCL1 and BIM-BH3 interaction inhibitors. inhibition, % at 10.9 µM. 1,700 tested, 61% active. GST-MCL1 / FITC-Bim-BH3 fluorescence polarization. shares compounds with MCL1 BIM primary;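 active = inhibition above the average of all tested compounds plus 3 SD, cut at about 40% in these data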;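 note: 0% = DMSO wells and 100% = unlabeled Bim-BH3 control peptide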
Numbers without * were called inactive; . = no result given; + = active, no number. A selection: hits, their analogues and other compounds. The true share with any hit is near 2.3%.

SMILES	MCL1 BIM primary	Mcl1-Bid inh	BCLXL inh	Mcl1 Noxa PPI	GLD-1 TGE inh	Bim-Mcl-1	BCLXL inh confirm	MCL1 BIM confirm
CCCOc1cccc(C2C(C(=O)c3ccco3)=C(O)C(=O)N2c2nnc(C)s2)c1 (stereo unspecified)	54*	.	41*	.	56*	.	56*	72*
O=C(O)C1C2C=CC(O2)C1C(=O)NCc1ccc2c(c1)OCO2 (stereo unspecified)	9	-17	9	6	3	-5	.	.
CCN(CC)C(=O)N1CCN(S(=O)(=O)c2ccc(C)c(C)c2)CC1	5	-14	12	13	18	-1	.	.
N#Cc1cc2cc3c(cc2nc1N1CCCCC1)OCCO3	6	-7	8	6	-3	0	.	.
O=C(COC(=O)c1ccco1)c1ccccc1	-3	.	2	.	-3	.	.	.
Cn1c(=O)c2c(nc(CN3CCN(Cc4ccccc4)CC3)n2Cc2ccccc2)n(C)c1=O	.	-12	.	13	.	0	.	.
CC(C)C1OC2(C)OC(=N)C1(C#N)C(C#N)(C#N)C2c1ccccc1 (stereo unspecified)	103*	-25	80*	17	79*	-7	32*	48*
Cc1cc[n+](-c2[nH]c(=O)sc2/C=N/NC([S-])=Nc2ccccc2)cc1C	163*	-62	129*	18	131*	0	104*	149*
CC(=O)Nc1ccc(Nc2ccc3c4c(cc(=O)n3C)-c3ccccc3C(=O)c24)cc1	57*	1	61*	56*	28	8	61*	70*
Cc1c(Cl)cnc(NC(=O)COC(=O)c2ccc([N+](=O)[O-])s2)c1Cl	61*	7	42*	94*	19	-4	34*	48*
Cc1oc2c(cc(NS(=O)(=O)c3ccc4c5c(cccc35)C(=O)N4)c3ccccc32)c1C(=O)OC(C)C	0	10	1	49	-2	0	.	.
O=C1/C(=N\S(=O)(=O)c2cccs2)C([n+]2cccc(Cc3ccccc3)c2)=C([O-])c2ccccc21	+	-28	+	9	179*	.	+	+
CCOC(=O)NC(O)C(=O)c1cccs1 (stereo unspecified)	0	-17	0	-11	7	-1	.	.
CN1CCN(C(c2ccc(Br)cc2)c2cc(Cl)c3cccnc3c2O)CC1 (stereo unspecified)	40*	.	20	.	-2	.	47*	106*
CCOC(=O)C[C@H]1c2ccc(C(F)(F)F)cc2S(=O)(=O)N1c1cccc(OC)c1	41*	.	7	.	0	.	-5	43*
CCCSc1ccc(C(=O)Nc2ccc(F)cc2F)cn1	12	-28	2	26	-9	0	.	.
CCOc1ccc2nc(COC(=O)c3ccncc3)c(C(=O)c3ccccc3)[n+]([O-])c2c1	-6	-8	1	8	2	.	.	.
CCN1CCN(Cc2c(O)ccc3c2O/C(=C\c2ccccc2)C3=O)CC1	55*	-31	54*	7	18	1	59*	62*
O=C(CN1CCCc2ccccc21)NC(=O)NCc1ccccc1	4	-50	13	-10	-4	.	.	.
COCCN(C(=O)COC(=O)c1cc2c(s1)CCC2)c1c(N)n(Cc2ccccc2)c(=O)[nH]c1=O	91*	.	32*	.	3	.	40*	88*
O=C(Cn1c(=O)n(Cc2ccco2)c(=O)c2c3c(sc21)CCCCC3)Nc1ccccc1	14	-17	7	41	6	0	.	.
Cc1cc(C(=O)NN)n[nH]1	56*	-24	3	8	3	.	1	7
CCCCC/C=C\C/C=C\C/C=C\CCCCC(=O)O	16	.	3	.	5	.	.	.
COc1ccc(-c2cc(=O)oc3c(O)c(O)ccc23)cc1	68*	.	10	.	2	.	72*	93*
CC(C)C1NC2(C(=O)c3ccccc3C2=O)C2C(=O)N(c3ccc(F)cc3)C(=O)C12 (stereo unspecified)	64*	-20	80*	48	120*	-7	11	7
SMILES	MCL1 BIM primary	Mcl1-Bid inh	BCLXL inh	Mcl1 Noxa PPI	GLD-1 TGE inh	Bim-Mcl-1	BCLXL inh confirm	MCL1 BIM confirm
O=C(NCC(=O)N1CCCCCC1)c1ccc(Br)cc1	-5	.	-4	.	0	.	.	.
CCC(=O)Nc1c2c(nn1-c1cccc(Cl)c1)CS(=O)(=O)C2	-4	.	-4	.	10	.	.	.
CCCCNC(=O)CN(CCc1ccccc1)S(C)(=O)=O	4	-23	7	1	4	-1	.	.
O=C(c1cccc(S(=O)(=O)N2CCOCC2)c1)N1CCC(Cc2ccccc2)CC1	-4	.	2	.	6	.	.	.
COc1ccc(CCNC(=O)c2c(N)no[n+]2[O-])cc1OC	96*	-9	5	-16	6	0	2	-1
COc1ccc2nc(-c3ccco3)c(-c3ccco3)nc2c1	88*	26	49*	101*	23	3	76*	126*
CN(C)/C=C1\C=C2C(=O)c3ccccc3N2C1=O	116*	-48	109*	-199	91*	.	115*	121*
COc1cccc(Cn2c(=S)[nH]c3ccc(N4CCOCC4)cc3c2=O)c1	41*	-36	19	23	3	1	-24	-19
Cc1ccccc1C1C(C#N)=C2N=C(N)c3c(sc4c3CCCCC4)N2C2=C1C(=O)CC(C)(C)C2 (stereo unspecified)	54*	-147	55*	-125	48*	2	39*	51*
Cc1ccccc1N=Cc1cccc(O)c1O	65*	-5	36*	16	0	-1	37*	56*
N#CCN(CC#N)C(=O)C1c2ccccc2Oc2ccccc21	+	.	+	.	+	.	6	11
Cc1nnc(SCC(=O)N(C)CC(=O)Nc2ccc(F)cc2)n1Cc1ccccc1	-1	-13	0	9	11	0	.	.
COc1ccc(CCNC(=O)CCc2cn(C)c3ccccc23)c(OC)c1OC	-8	.	2	.	3	.	.	.
CCOC(=O)c1c(NC(=O)C2Cc3ccccc3C(=O)O2)sc2c1CCCC2 (stereo unspecified)	-3	.	4	.	-2	.	.	.
CC(C)OC(=O)c1cc2c(ccn2C)n1CC(=O)N(Cc1ccccc1)c1ccc(F)cc1	14	-29	9	10	25	0	.	.
COC(=O)CCCC1=CC2=C(c3ccccc3)C(=O)C(C)(OC(=O)C3CCCC3)C(=O)C2=CN1CCN1CCOCC1 (stereo unspecified)	154*	-114	120*	2	90*	.	68*	86*
Clc1ccc2nc(N3CCN(c4ccccc4)CC3)sc2c1	9	5	6	1	7	-3	.	.
Cc1nc2sc(C(c3ccc(Cl)cc3)N3CCN(C(=O)c4ccco4)CC3)c(O)n2n1 (stereo unspecified)	8	-6	4	10	0	-8	.	.
